Activity calls are given as the source filed them. Unless noted, no rule for the calls is given here.
Columns and labels:
[1] = test system: Wnt5a (protein binding on small-molecule microarray); test: Wnt5a binders on small-molecule microarray, primary screen, biophysical, 635/667 nm fluorescence (AID 1142); settings: 635 nm fluorescence, higher = more signal;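 also: fluorescence read at 667 nm with signal to noise per printed feature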
[2] = cell viability in Huh7 cells, primary screen, cytotoxicity control for HCV replication inhibitor project, CellTiter-Glo luminescence, basal, 48 h (AID 1143); settings: Huh7 HCV replicon, higher = more signal, called active from +8 up or from −8 down;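 also: Huh7 hepatoma cells carrying a hepatitis C replication reporter with no stimulus; test concentration not given here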
[3] = P. aeruginosa biofilm formation inhibitors, primary screen, PAO1 strain, BacTiter-Glo luminescence, LB-PBS (AID 1144); settings: 12 h, higher = more signal
[4] = CREB reporter modulators without forskolin, primary screen, cell-based, PC12, CRE-LacZ reporter, unstimulated (AID 1145); settings: no forskolin, luminescence, 4.5 h, higher = more signal, called active from +8 up or from −8 down
[5] = CREB reporter modulators under forskolin, primary screen, cell-based, PC12, CRE-LacZ reporter, forskolin-stimulated (AID 1146); settings: luminescence, 4.5 h, higher = more signal, called active from +8 up or from −8 down;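 also: PC12 cells with 6xCRE LacZ reporter stimulated by forskolin 10 µM; beta-galactosidase reporter signal reflecting CREB driven transcription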
[6] = target: Streptavidin (Streptomyces avidinii) (UniProt P22629); test: streptavidin binders on small-molecule microarray, primary screen, artefact control for SMM compound annotation, biophysical, 635/667 nm fluorescence (AID 1147); settings: streptavidin binding, higher = more signal;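 also: signal reflects streptavidin binding to arrayed compounds as a control protein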
Chain of Streptavidin (Streptomyces avidinii) (P22629 whole entry, looked up): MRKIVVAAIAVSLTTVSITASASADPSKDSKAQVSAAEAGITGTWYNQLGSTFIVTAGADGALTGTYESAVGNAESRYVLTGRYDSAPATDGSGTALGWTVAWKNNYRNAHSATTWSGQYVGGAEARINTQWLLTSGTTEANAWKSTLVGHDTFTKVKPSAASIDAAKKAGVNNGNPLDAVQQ

[7] = small-molecule binders of probe aInhba, primary screen, biochemical, small-molecule microarray, 635/667 nm fluorescence (AID 1148); settings: higher = more signal;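 also: score merges 667nm spot fluorescence with signal-to-noise for antibody binding to printed compounds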
[8] = target: Torsin-1A (Homo sapiens) (UniProt O14656); test: torsin A binders from cell lysate, primary screen, small-molecule microarray, wild-type, 635/667 nm (AID 1149); settings: COS7 hTOR1A-WT lysate, 635 nm fluorescence, higher = more signal
Chain of Torsin-1A (Homo sapiens) (O14656 whole entry, looked up): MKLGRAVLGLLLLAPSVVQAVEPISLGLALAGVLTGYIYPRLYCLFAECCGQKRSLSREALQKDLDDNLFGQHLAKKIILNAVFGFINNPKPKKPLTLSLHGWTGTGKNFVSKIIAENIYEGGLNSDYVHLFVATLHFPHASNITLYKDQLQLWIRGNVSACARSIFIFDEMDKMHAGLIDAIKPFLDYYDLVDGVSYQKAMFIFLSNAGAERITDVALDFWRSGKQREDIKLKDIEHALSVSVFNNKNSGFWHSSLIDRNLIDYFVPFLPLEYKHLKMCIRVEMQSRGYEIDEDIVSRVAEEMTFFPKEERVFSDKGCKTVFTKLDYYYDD

[9] = target: Torsin-1A (Homo sapiens) (UniProt O14656); test: small-molecule binders of mutant TOR1A in lysate, primary screen, cell lysate, small-molecule microarray, COS7 lysate, 635/667 nm fluorescence (AID 1150); settings: COS7 hTOR1A mutant lysate, 635 nm fluorescence, higher = more signal;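 also: score pools 667 nm emission and signal to noise measuring lysate protein binding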
[10] = test system: Sonic hedgehog protein (Shh); test: small-molecule binders of Shh protein, primary screen, biochemical, small-molecule microarray, 635/667 nm fluorescence (AID 1151); settings: small-molecule microarray binding, 635 nm fluorescence; higher = more signal;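 also: Shh protein binding to compounds spotted on small-molecule microarray slides; score combines spot fluorescence intensity with signal-to-noise across triplicate slides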

| Compound | composite z-score [1] | z-score [2] | z-score [3] | z-score [4] | z-score [5] | composite z-score [6] | composite z-score [7] | composite z-score [8] | composite z-score [9] | composite z-score [10] |
| --- | --- | --- | --- | --- | --- | --- | --- | --- | --- | --- |
| CC(C)=CCCC(C)=CCON=C1C[C@@H](O)[C@@H](O)[C@@H]2[C@@H]3C(=O)N(c4cccc(Oc5ccccc5)c4)C(=O)[C@@H]3CC[C@@H]12 | -0.102 | -4.07 (inactive) | -0.375 (inactive) | 2.51 (inactive) | 0.557 (inactive) | 0.217 | -0.128 | -0.38 | 0.0864 | 0.402 |
| CC(CCN1CCCCc2nc(C)c(C)cc21)=NOC[C@@H](C)[C@H](OCc1ccccc1)C(C)C | -0.876 | -1.07 (inactive) | -0.4 (inactive) | 0.262 (inactive) | 0.264 (inactive) | -2.45 | -0.37 | -1.62 | -1.49 | -0.689 |
| O=C1[C@H]2[C@H]3[C@H](O)[C@H](O)CC(=NOC[C@@H](O)COCc4ccco4)[C@H]3CC[C@H]2C(=O)N1C[C@@H]1CCCO1 | 0.228 | 0.208 (inactive) | -0.136 (inactive) | 0.424 (inactive) | 0.261 (inactive) | -0.0239 | -0.111 | 3.31 | 2.75 | 0.793 |
| CC(CCN1CCc2nc(-c3ccccc3)c(-c3ccccc3)cc2C1)=NOC[C@@H](O)[C@H]1O[C@@H]2OC(C)(C)O[C@@H]2[C@H]1O | 0.19 | -0.875 (inactive) | 0.306 (inactive) | 2.25 (inactive) | -0.311 (inactive) | 0.687 | -0.0589 | 0.648 | 0.587 | 1.09 |
| CCO[C@H](c1cc(OC)cc([N+](=O)[O-])c1OC)[C@H](C)C=CCC(=O)OC | -0.151 | 0.0843 (inactive) | -0.0286 (inactive) | -0.0684 (inactive) | -0.893 (inactive) | 0.0571 | -0.183 | 0.636 | 0.192 | 1.7 |
| CCOC(=O)[C@H](CC(C)C)NC(=O)CCC1CC(OC(=O)NCc2cccc3ccccc23)CC2(CCCC(COC(=O)NCCc3ccc(Cl)cc3)O2)O1 (stereo not given in full) | 0.0502 | -0.933 (inactive) | -1.39 (inactive) | -0.707 (inactive) | -1.17 (inactive) | 0.614 | -0.0987 | 0.549 | 0.372 | 0.728 |
| C=Cc1ccc([C@H]2N[C@H](C(=O)O)CC[C@@H]2C)cc1 | -0.0905 | 0.369 (inactive) | 0.53 (inactive) | -0.346 (inactive) | 0.179 (inactive) | -0.536 | -0.0714 | -0.188 | 0.307 | 0.36 |
| CCOC(=O)[C@H](CC(C)C)NC(=O)CCC1CC(OC(=O)NCc2cccc3ccccc23)CC2(CCCC(COC(=O)NCc3ccncc3)O2)O1 (stereo not given in full) | -0.0656 | -0.905 (inactive) | -0.243 (inactive) | 0.562 (inactive) | 0.633 (inactive) | 0.629 | 0.0074 | 0.126 | 0.565 | 1.25 |
| CCC1=NOC(CCC2CC(OC(=O)NCc3cccc4c3OCO4)CC3(CCCC(COC(=O)NCCc4ccccc4OC)O3)O2)C1 (stereo not given) | 0.196 | -0.491 (inactive) | 0.249 (inactive) | 1.46 (inactive) | 0.214 (inactive) | 0.72 | -0.152 | -0.0106 | 0.778 | 0.157 |
| O=C1[C@H]2[C@H]3[C@H](O)[C@H](O)CC(=NOC[C@@H](O)COCc4ccco4)[C@H]3CC[C@H]2C(=O)N1c1ccc(F)cc1F | -0.459 | -2.57 (inactive) | -1.34 (inactive) | 0.699 (inactive) | -0.455 (inactive) | -1.07 | -0.103 | 2.05 | 1.84 | 0.717 |
| CCCNC(=O)OC[C@H]1O[C@H](CCON=C(C)C)C=C[C@@H]1Oc1ccc(OC)cc1 | -0.0092 | 0.599 (inactive) | -0.523 (inactive) | -0.152 (inactive) | -0.315 (inactive) | 0.102 | -0.0791 | -0.0198 | -0.0963 | -0.318 |
| C#CCCCON=C1[C@H]2CCn3c(=O)n(C)c(=O)n3[C@H]2[C@H](O)[C@@H]2O[C@H]12 | 0.119 | 0.119 (inactive) | 0.806 (inactive) | 0.523 (inactive) | -0.149 (inactive) | 0.38 | 0.0471 | 0.326 | 0.693 | 0.837 |
| COC(=O)[C@@H]1CC[C@H](C)[C@@H](c2ccc(C)cc2)N1C(=O)c1ccc(C=NO[C@H](C)c2cn([C@@H]3COC[C@H]3O)nn2)cc1 | 0.177 | -0.228 (inactive) | 0.068 (inactive) | 2.34 (inactive) | -0.377 (inactive) | -0.243 | 0.0001 | 0.28 | 0.603 | 0.749 |
| CCOC(=O)[C@H](Cc1ccccc1)NC(=O)CCC1CC(OC(=O)NCCc2ccc(F)cc2)CC2(CCCC(COC(=O)NCc3ccccc3)O2)O1 (stereo not given in full) | 0.0738 | -0.471 (inactive) | 0.0402 (inactive) | 0.824 (inactive) | 1.63 (inactive) | 0.606 | 0.0074 | 0.409 | 0.129 | 0.952 |
| CON=C[C@@H](NS(=O)(=O)c1ccc(C)cc1)[C@H](C)C=CCC(=O)OC | 0.0181 | 0.319 (inactive) | -0.357 (inactive) | 0.173 (inactive) | -0.196 (inactive) | 0.188 | -0.128 | 0.379 | -0.199 | 0.779 |
| C[C@@H](c1ccccc1)N1C(=O)[C@H]2[C@H]3[C@H](O)[C@H](O)CC(=NO[C@@H]4O[C@H](CO)[C@@H](O)[C@H](O)[C@H]4O)[C@@H]3CC[C@H]2C1=O | 0.0794 | 0.401 (inactive) | -0.783 (inactive) | -0.566 (inactive) | 0.331 (inactive) | 0.238 | -0.0626 | 1.1 | 0.907 | 0.116 |
| Cc1ccc(S(=O)(=O)NC(CCc2ccccc2)CC(=O)C(C)(C)C)cc1 (stereo not given) | 0.375 | -0.482 (inactive) | 1.1 (inactive) | 0.2 (inactive) | -0.37 (inactive) | 0.191 | -0.0986 | 0.511 | 0.0204 | 0.71 |
| CC(C)C[C@H](NC(=O)CCC1CC(OC(=O)NCc2cccc3ccccc23)CC2(CCCC(COC(=O)NCc3ccccc3)O2)O1)C(=O)NCC(c1ccccc1)c1ccccc1 (stereo not given in full) | 0.451 | -0.363 (inactive) | -0.434 (inactive) | -0.258 (inactive) | 0.728 (inactive) | 0.396 | -0.0963 | 0.317 | 0.0582 | 0.954 |
| CC(=O)O[C@H]1C2=CO[C@H](C)[C@H]3[C@H]4C5=C([C@H](O)[C@H]6O[C@H]6C5=O)[C@H](OC4C)[C@@]23C(=O)[C@@H]2O[C@@H]21 (stereo not given in full) | 0.25 | -6.34 (inactive) | 0.298 (inactive) | 0.831 (inactive) | 16.6 (active) | -0.458 | -0.292 | -0.119 | -0.279 | 0.604 |
| COc1ccc(O[C@H]2C=C[C@@H](c3ccccc3)O[C@@H]2COC(=O)CCC(C)=NOC(C)CN2CCCc3nc(C)c(C)cc32)cc1 (stereo not given in full) | 0.162 | -0.61 (inactive) | -0.34 (inactive) | 0.448 (inactive) | -0.507 (inactive) | 0.629 | -0.12 | 0.0595 | 0.486 | 1.01 |
| CO[C@H]1COC(=O)[C@@H](C)COC(=O)[C@H](C)NC(=O)CC=C[C@H]1C | 0.0392 | -0.378 (inactive) | 0.371 (inactive) | -0.115 (inactive) | -0.959 (inactive) | -0.639 | -0.176 | 1.15 | 0.991 | 1.6 |
| CCOC(=O)C1=NO[C@]2(C=C(Br)C3(OCCCO3)[C@H]3O[C@H]32)C1 | 0.0562 | 0.974 (inactive) | 0.892 (inactive) | -0.254 (inactive) | 1.65 (inactive) | -0.468 | -0.163 | 0.748 | 1.42 | 0.0095 |
| C=C(C)C(=O)OCC1CN2[C@@H](CC[C@@H](C)[C@@H]2c2ccc(Br)cc2)C(=O)O1 (stereo not given in full) | 0.192 | -0.295 (inactive) | 1.34 (inactive) | 1.91 (inactive) | -0.0828 (inactive) | 0.33 | -0.0627 | -0.2 | 1.13 | 0.486 |
| C[C@@H]1CC[C@H]2C(=O)O[C@@H](Cc3ccccc3)CN2[C@H]1c1ccc(Br)cc1 | -0.0729 | -0.309 (inactive) | 0.502 (inactive) | 0.583 (inactive) | -0.143 (inactive) | -0.0253 | -0.133 | 0.433 | 0.533 | 0.656 |
| Cc1ccc(S(=O)(=O)N[C@@H]2COC(=O)[C@@H](C)COC(=O)CC=C[C@H]2C)cc1 | -0.278 | 0.215 (inactive) | -0.736 (inactive) | -0.116 (inactive) | -0.549 (inactive) | 0.095 | 0.0633 | 0.399 | 0.366 | 0.472 |
| O=C1OCCC=C1C(O)CCc1ccccc1 (stereo not given) | 0.0626 | 0.104 (inactive) | 1.15 (inactive) | 0.196 (inactive) | 0.571 (inactive) | 0.992 | -0.0562 | -0.0693 | 0.0478 | 0.316 |
| CC(CCN1CCCCc2nc(C)c(C)cc21)=NOC[C@@H](O)COCc1ccco1 | 0.59 | 0.159 (inactive) | 0.676 (inactive) | 0.662 (inactive) | 0.758 (inactive) | -0.555 | -0.15 | 3.74 | 3.23 | 2.31 |
| Cc1ccc(S(=O)(=O)N[C@H]2COC(=O)CC=C[C@H](C)[C@@H](NS(=O)(=O)c3ccc(C)cc3)COC(=O)CC=C[C@@H]2C)cc1 | -0.11 | -0.591 (inactive) | -0.681 (inactive) | -0.008 (inactive) | 0.556 (inactive) | 1.17 | -0.0645 | 0.649 | 0.741 | 0.483 |
| COC(=O)[C@H](C)NC(=O)CCC1CC(OC(=O)NCc2ccc3c(c2)OCO3)CC2(CCCC(COC(=O)NCC(c3ccccc3)c3ccccc3)O2)O1 (stereo not given in full) | 0.6 | -4.67 (inactive) | -0.405 (inactive) | -0.437 (inactive) | 1.96 (inactive) | 0.693 | -0.0719 | 0.0104 | 0.947 | 1.97 |
| COC(=O)CC=C[C@@H](C)[C@@H](C=NOCC[C@@H]1C=C[C@H](OC(C)=O)[C@@H](COC(C)=O)O1)NS(=O)(=O)c1ccc(C)cc1 | 0.146 | 0.415 (inactive) | 0.493 (inactive) | 1.28 (inactive) | 0.378 (inactive) | -0.376 | -0.0523 | 1.14 | 1.44 | 0.554 |
